According to PubChem BioAssay AID602393 (Broad Institute, 2012):
About 7,000 (2%) of roughly 350,000 compounds were called active. Cut-off read from the data, not from the text of the source: active = activation above about 40%; inconclusive = no clear call, values can overlap the other calls; inactive = below that. The sample as a whole holds a higher share of actives than the screen did.

assay: raisers of Bmi1 knock-in reporter signal – mouse ES cells, Bmi1 luciferase knock-in, single point, esBAF inhibitor project, primary screen (AID 602393); details: 24 h, at 12.5 µM, hits give high values, 100% = twice the neutral-well signal;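 note: 0% = median of the plate's neutral control wells and 100% = double that signal; a rise in the Bmi1 reporter signal indicates esBAF inhibition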

SMILES | reporter increase
COc1cccc(NC(=O)CSc2nnc(Cc3ccc(OC)c(OC)c3)o2)c1 | -6.14% (inactive)
O=C(c1cccc(N2CCCC2=O)c1)N1CCOCC1 | -0.631% (inactive)
O=C(Nc1ccccc1)c1ccccc1Br | 22.5% (inactive)
CCCN(CC1CC1)C(=S)NC(=O)c1ccccc1Br | -4.35% (inactive)
Cc1ccc(-n2ncc3c(Nc4cccc(C(=O)O)c4)ncnc32)cc1 | 57.1% (active)
COc1ccc(NC(=O)CCNC(=O)Cn2ccc3ccccc3c2=O)c(OC)c1 | -7.83% (inactive)
C[C@@H]1CN([C@@H](C)CO)C(=O)Cc2cc(NC(=O)CCCCCC(=O)Nc3ccccc3N)ccc2O[C@H]1CN(C)Cc1ccc(Cl)c(Cl)c1 | -6.35% (inactive)
Cc1ccc2cc(/C=N/Nc3ccc(C(=O)O)cc3)c(Cl)nc2c1 | 63.2% (active)
COc1ccc(-c2ccc3c(c2)[C@@H]2[C@@H](CCN2S(=O)(=O)c2ccccc2F)[C@H](CO)N3)cc1 | -0.198% (inactive)
COc1ccc(-c2nnc(SCC(=O)c3cccs3)o2)c(OC)c1 | 78.8% (active)
CCCn1c(C)cc(/C=C(\C#N)C(=O)OCC(=O)Nc2cc(OC)c(OC)c(OC)c2)c1C | 61.6% (active)
Cc1cc(C)cc(NC(=O)NC2CCCCCCC2)c1 | 15.2% (inactive)
O=C(C[C@@H]1C[C@@H]2c3cc(NS(=O)(=O)c4ccc(F)cc4)ccc3O[C@@H]2[C@@H](CO)O1)NCc1ccncc1 | -5.57% (inactive)
COc1ccc(C(O)c2nc(-c3ccc4c(c3)OCO4)cs2)cc1 (stereo not given) | 11.6% (inactive)
CSc1ccccc1OCc1cc(C(=O)N(C)CCc2c(C)n[nH]c2C)no1 | -2.74% (inactive)
O=C(C[C@H]1C[C@H]2c3cc(NC(=O)C4CCOCC4)ccc3O[C@H]2[C@@H](CO)O1)NCC1CC1 | 0.385% (inactive)
C[C@@H]1CCCCO[C@H](CN(C)S(=O)(=O)c2cn(C)cn2)[C@H](C)CN([C@H](C)CO)C(=O)c2cc(N(C)C)ccc2O1 | -3.59% (inactive)
O=C(Nc1ccc(Sc2ccc(Br)cc2)cc1)c1ccco1 | 30.7% (inactive)
Cc1nc(-c2ccccc2)sc1-c1nc(-c2ccccc2)ncc1S(=O)(=O)c1ccccc1 | -0.228% (inactive)
O=C1N=C(N2CCOCC2)CS1 | 0.767% (inactive)
Cc1cccc(NC(=O)COc2ccccc2C)n1 | 44.4% (active)
CO[C@H]1CN(C)C(=O)c2ccc(NC(=O)c3cc(C)on3)cc2OC[C@H](C)N(C)C[C@H]1C | -3.45% (inactive)
O=C(/C=C/c1ccco1)NC(=S)Nc1ccccc1Br | 12.7% (inactive)
O=C(Nc1ccc2ccccc2c1[N+](=O)[O-])c1ccccc1 | 114% (active)
Cc1cccc(S(=O)(=O)N2C[C@H]3[C@@H](c4ccccc42)[C@H](CO)N3Cc2ccc3c(c2)OCO3)c1 | -3.41% (inactive)

SMILES | reporter increase
CC(C)c1ccc(S(=O)(=O)NC2CCCC2)cc1 | 1.91% (inactive)
CCn1ccnc1CN(C)C(=O)c1ccc2nc(Cc3ccc(OC)cc3)oc2c1 | -2.21% (inactive)
CN(C)C(=O)CCc1ccc2c3c([nH]c2c1)[C@]1(C)[C@@H](C(=O)N2CCCCC2)C[C@H](CC(=O)NCCC2=CCCCC2)C(=O)N1CC3 | 8% (inactive)
COc1ccccc1C(=O)NCCC(=O)NC1=NCCS1 | 4.18% (inactive)
O=c1cc(-c2ccccc2)[nH]c2cc(F)ccc12 | 7.27% (inactive)
CCC(=O)Nc1ccc2c(c1)OC[C@@H](C)N(Cc1ccccc1OC)C[C@H](C)[C@H](OC)CN(C)C2=O | -1.32% (inactive)
CCCN(C)C[C@@H]1Oc2ncc(-c3cccc(C(=O)N(C)C)c3)cc2C(=O)N([C@H](C)CO)C[C@@H]1C | -6.02% (inactive)
CCC1([N+](=O)[O-])COC(c2ccc(C)cc2)OC1 (stereo not given) | -1.7% (inactive)
Cc1c(CCC(=O)O)c(=O)oc2cc(OCc3ccc(Br)cc3)ccc12 | 14.3% (inactive)
COc1ccc(-n2c(SC)nc(O)cc2=O)cc1 | -1.49% (inactive)
O=C(c1cc(COc2cccc(C(F)(F)F)c2)on1)N1CCSCC1 | -2.92% (inactive)
CCOC(=O)CSc1nnc(CNc2ccc(F)cc2)o1 | 4.3% (inactive)
COc1cccc(OC)c1C(=O)Nc1nnc(C(C)C)s1 | 4.44% (inactive)
CC(=O)Nc1cccc(OCC(=O)/C=C2\N(C)c3ccccc3C2(C)C)c1 | -12.2% (inactive)
O=C(NCc1cn2ccsc2n1)Nc1cccc(Cl)c1 | 28.5% (inactive)
CO[C@@H]1CN(C)C(=O)c2cc(NS(=O)(=O)Cc3ccccc3)ccc2OC[C@H](C)NC[C@H]1C | -0.575% (inactive)
OCCCN1c2ccccc2Nc2nnc(-c3ccccc3)cc21 | 45.3% (active)
COc1ccc(NC(=O)N(C)C[C@@H]2OCc3ccccc3-c3c(n(C)c4ccccc34)C(=O)N([C@H](C)CO)C[C@H]2C)cc1 | -4.05% (inactive)
Cc1cccc(C(=O)Nc2ccc(C(=O)N/N=C/c3cccc(C)n3)cc2)c1 | 14.2% (inactive)
O=C(CCCOc1ccccc1)NNC(=O)c1ccc(Cl)cc1 | -5.87% (inactive)
C[C@H](CO)N1C[C@H](C)[C@H](CN(C)Cc2ccc(C(F)(F)F)cc2)Oc2c(NC(=O)C3CCOCC3)cccc2C1=O | -0.743% (inactive)
CC(C)NC(=O)N(C)C[C@@H]1Oc2c(cccc2N(C)C)C(=O)N([C@@H](C)CO)C[C@H]1C | -5.01% (inactive)
CC=Cc1ccc2n(c1=O)C[C@H]1[C@H](CO)[C@@H](C(=O)NC3CCCC3)N(Cc3ccncc3)[C@@H]21 (mixture of isomers) | -6.02% (inactive)
COc1ccc(C(=O)Nc2nncs2)c(OC)c1 | 72.1% (active)
CC1CCCN(CC(=O)Nc2cc(Cl)ccc2Oc2ccccc2)C1 (stereo not given) | 0.159% (inactive)

SMILES | reporter increase
COc1cccc(NC(=O)Nc2ccc3c(c2)C(=O)N(C)C[C@H](OC)[C@@H](C)CN[C@@H](C)CO3)c1 | 2.37% (inactive)
CC(C)NC(=O)N(C)C[C@H]1OCCCC[C@@H](C)Oc2ccc(NS(C)(=O)=O)cc2C(=O)N([C@H](C)CO)C[C@H]1C | -1.04% (inactive)
CN(C)C(=O)c1cccc(-c2ccc3c(c2)[C@H]2[C@H](CCN2C(=O)Cc2ccccc2)[C@H](CO)N3)c1 | 11% (inactive)
COCCNC(=O)[C@@H]1[C@@H](CO)[C@@H]2Cn3c(ccc(-c4ccccc4F)c3=O)[C@@H]2N1C(=O)C1CC1 | 2.48% (inactive)
COc1ccc(NC(=O)N(C)C[C@H]2OCCCC[C@@H](C)Oc3ccc(NS(=O)(=O)c4ccc(F)cc4)cc3C(=O)N([C@@H](C)CO)C[C@@H]2C)cc1 | 1.41% (inactive)
COc1ccc(-c2csc(Nc3ccc(O)cc3)n2)cc1 | 78.7% (active)
O=C(c1ccccc1)N1CC[C@H]2[C@H](CO)Nc3ccc(-c4ccc(F)cc4)cc3[C@H]21 | -5.91% (inactive)
COCc1cn(CC[C@H]2CC[C@H](NC(=O)c3ccncc3)[C@H](CO)O2)nn1 | -3.19% (inactive)
COCCCNC(=O)COc1cc(C)c(Cl)c(C)c1 | 4.32% (inactive)
O=C(CSc1nc2ccccc2c(=O)n1-c1ccc(F)cc1)NC1CC1 | -5.85% (inactive)
COCCCNC(=O)c1cccc2c(-c3ccc(O)c(OC)c3)coc12 | 12.3% (inactive)
CN(c1cccc(NC(=O)c2ccc(CN3CCc4ccccc4C3)cc2)c1)S(C)(=O)=O | -0.323% (inactive)
CCc1ccccc1OCC(=O)Nc1nnc(C2CC2)s1 | 1.33% (inactive)
COCc1nc2ccccc2n1Cc1ccccc1Br | -3.15% (inactive)
O=C(O)C1CCN(C(=O)OCc2ccccc2)CC1 | 59.3% (active)
CCc1ccccc1NC(=O)c1cc(-c2ccc3c(c2)OCO3)on1 | 43.8% (active)
C[C@H]1CN([C@@H](C)CO)C(=O)c2cccc(NC(=O)Nc3ccccc3)c2O[C@H]1CN(C)Cc1ccc(C(F)(F)F)cc1 | -0.852% (inactive)
C[C@H]1CCCCO[C@@H](CN(C)Cc2ccc(C(=O)O)cc2)[C@@H](C)CN([C@@H](C)CO)C(=O)c2cc(NS(C)(=O)=O)ccc2O1 | -4.29% (inactive)
C=CCNC(=O)c1cc(-c2ccccc2O)on1 | 35.4% (inactive)
CC(=O)c1cc(C#N)c(SCC(=O)Nc2nccs2)nc1C | 64.7% (active)
Cc1ccnc(NC(=O)c2ccc(Cl)c([N+](=O)[O-])c2)c1 | 30.4% (inactive)
CCn1nccc1C(=O)Nc1ccc(Cl)c(Cl)c1 | 61.9% (active)
COc1ccc(S(=O)(=O)Nc2ccc3c(c2)C(=O)N([C@@H](C)CO)C[C@H](C)[C@H](CN(C)Cc2ccc(C(=O)O)cc2)OCCCC[C@@H](C)O3)cc1 | 6.21% (inactive)
Cc1ccc(NC(=O)Cn2nnc(C(=O)NCc3ccco3)c2N)c(C)c1 | 3.66% (inactive)
Cc1ccc2nc(N3CCN(C(=O)c4ccco4)CC3)sc2c1 | 54.6% (active)
